Measured values from PubChem BioAssay AID1945 (The Scripps Research Institute Molecular Screening Center, 2009).
Screen size: about 1,600 compounds; about 65 (4%) were called active. No stated cut-off is given here; in the data, active means inhibition above about 37%; inactive means the rest. Only a sample is shown.

Test: compounds displacing fluorescent DNA intercalator, artefact control for HCV NS3 helicase inhibitor project, biochemical, FID fluorescence, triplicate (AID 1945);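 further: 0% = vehicle and 100% = reference compound; higher means more displacement of ethidium bromide from the DNA hairpin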
Details: DNA fluorescent intercalator displacement, at 7.9 µM, hits give high values

inhibition, inactive:
Cc1ccc(C(CC(=O)O)Nc2nc(N3CCCCC3)nc(N3CCCCC3)n2)cc1 (stereo not given) -62.5%, COc1cc(/C=C2/C(=O)NN(c3cccc(Cl)c3)C2=O)cc(Br)c1O 8.6%, COc1ccc(C)cc1-n1nnnc1SCC(=O)c1cc(C)n(Cc2ccco2)c1C -39%, CCOc1ccc(C(C(=O)NCCOC)N(CCOC)C(=O)CCC(=O)Nc2ccccn2)cc1 (stereo not given) -24.9%, COc1ccc(/C=C2\SC(=S)N(CCC(=O)Nc3cccc(C(=O)O)c3)C2=O)cc1OC 15.4%, Cc1ccc(OCC(=O)c2cc(C)n(Cc3ccco3)c2C)c([N+](=O)[O-])n1 -9.01%, CCOC(=O)c1nnn(-c2nc(OC)nc(N(C)C)n2)c1-c1ccccc1 -39.7%, COc1cccc(C(=O)CC(=O)C(=O)Nc2ccc([N+](=O)[O-])cc2C)c1 2.14%, O=c1[nH]c(/C=C\c2cccc(C(F)(F)F)c2)nc(O)c1[N+](=O)[O-] -2.48%, Cc1occc1C(=O)N/N=C/c1ccc(-c2cccc([N+](=O)[O-])c2)o1 1.25%, Cc1[nH]n(C(N)=S)c(=O)c1N=Nc1ccc(Cl)cc1Cl -8.84%, Nc1ccc2nc3c(=O)[nH]c(=S)[nH]c3nc2c1 -8.12%, CS(=O)(=O)c1ccc2c(c1)SC1=NC(=O)/C(=C/c3ccco3)C(=N)N12 -2.29%, Cc1ccc(SC(CC(=O)c2ccc(C(C)(C)C)cc2)C(=O)O)cc1 (stereo not given) -10.2%, CNS(=O)(=O)c1cccc(C(=O)NC2CCCc3ccccc32)c1 (stereo not given) -7.17%, CC(=O)C1=C(O)C(=O)N(c2ccc(Br)cc2)C1c1ccc([N+](=O)[O-])cc1 (stereo not given) -11.1%, COc1cc(C2C(C(=O)c3ccco3)=C(O)C(=O)N2c2cc(C)on2)ccc1OCc1ccccc1 (stereo not given) -1.69%, O=C(N/N=C/c1ccc([N+](=O)[O-])o1)c1cn(-c2ccccc2)nc1-c1ccc(F)cc1 10.7%, O=C1C=CC(=O)N1c1ccc(N2CCCCC2)cc1 17%, Brc1ccccc1C1Nc2cccc3cccc(c23)N1 12.8%, O=c1nc2s/c(=C\c3ccco3)c(=O)n2nc1Cc1ccccc1 7.7%, Cc1cc(C)c2nc(-c3ccco3)cc(C(=O)O)c2c1 -5.42%, CCC1C/C(=C/c2cccs2)C(=O)/C(=C/c2cccs2)C1 (stereo not given) -0.49%, Cc1cccc(NC(=O)c2sc3nc4c(c(-c5ccco5)c3c2N)CCC4)c1 -11.3%, Cc1ccc(C)c(-n2c(SCC(=O)O)nc3sc4c(c3c2=O)CCCC4)c1 -27.8%, Fc1ccc(-c2ccc(-c3nn4c(-c5ccco5)nnc4s3)o2)cc1 -13.2%, COc1ccc(OCC(=O)Nc2nnc(-c3ccco3)s2)cc1 -1.45%, Cc1cc(O)c(C(=O)/C=C/c2c(F)c(F)c(F)c(F)c2F)c(=O)o1 3.73%, COc1ccccc1C1/C(=C(/O)c2ccc(OC(C)C)cc2)C(=O)C(=O)N1c1cc(C)on1 (stereo not given) -26.4%, Cc1ccc(S(=O)(=O)N/N=C\c2cc3c(cc2[N+](=O)[O-])OCO3)cc1 14.6%, COc1cc(C2CC(=O)N3CN(Cc4ccccc4)CSC3=C2C#N)ccc1OCc1ccccc1 (stereo not given) -15.9%, NS(=O)(=O)c1ccc(-c2ccc(/C=C3\SC(=O)NC3=O)o2)cc1 1.16%, CC(=O)Oc1cccc(N2C(=O)CC(Nc3ccc(N4CCOCC4)cc3)C2=O)c1 (stereo not given) -9.25%, CCOc1ccc(C2C3=C(CCCC3=O)N(CC(=O)O)C3=C2C(=O)CCC3)cc1 7.44%, CC(C)c1ccc(Nc2nnc(SCC(=O)c3nnc(-c4ccccc4)o3)s2)cc1 8.51%, O=c1c2c(-c3ccccc3)ccnc2[nH]n1-c1ccccc1 1.8%, O=C(N/N=C/c1ccco1)c1csc2c1CCCC2 -7.05%, CSc1c(SCc2ccccc2)cnn(Cc2ccccc2)c1=O -16.1%, Cc1cc(N2C(=O)C(O)=C(C(=O)c3ccc(C)o3)C2c2ccc(OCc3ccccc3)cc2)no1 (stereo not given) -15.8%, Cc1ccccc1Nc1nnc(SCC(=O)c2cc3ccccc3o2)s1 -3.69%, O=C(CCl)NNc1cccc(Cl)n1 11.2%, COc1cccc(CNC(=O)c2nnn(CC(=O)Nc3cc(Cl)ccc3C)c2N)c1 9.61%, CN(C)c1ccc(N/C=C/C(=O)C(F)(F)F)cc1 17.8%, CC1=NN(c2ccc(Cl)c(C(=O)O)c2)C(=O)/C1=C/c1ccc(-c2ccccc2[N+](=O)[O-])o1 15.8%, CCOC(=O)C1=C(O)/C(=C/c2cc(C)n(-c3ccccc3)c2C)N=C1C -10.6%, S=C(NCCc1ccccc1)N1CCCCC1 -0.28%, Cc1ccc(/C=C/C(=O)Nc2ccc([N+](=O)[O-])c(NC(=O)/C=C/c3ccc(C)o3)c2)o1 33.4%, O=C1N/C(=C/c2cccn2-c2ccccc2)C(=O)N1c1cccc(Cl)c1 12.2%, CCSc1nsc(NC(=O)Nc2cccc(C(C)=O)c2)n1 8.36%, O=C(c1cccc(-n2cccc2)c1)N1CCN(S(=O)(=O)c2ccc(F)cc2)CC1 -4.45%, O=C(CCCN1C(=O)/C(=C\c2ccco2)SC1=S)Nc1cccc2ccccc12 6.79%, O=[N+]([O-])c1cc(Cl)cc(/C=N/NC(=S)Nc2cc(S(=O)(=O)N3CCOCC3)ccc2Cl)c1O -2.03%

inhibition, active:
CCOC(=O)c1c(-c2ccccc2)oc2cc(Br)c(O)c(C=O)c12 85%, CC(=O)Nc1ccc(Nc2c3ccccc3nc3ccccc23)cc1 79.8%, CCN(CC)CCOc1ccc2c(c1)C(=NNC(=O)c1ccccn1)c1cc(OCCN(CC)CC)ccc1-2 94.3%
